A selection: hits, their analogues and other compounds. The true share with any hit is near 2.3%.
MCL1 BIM primary – inhibitors of MCL1 binding to BIM-BH3, primary screen, biochemical, fluorescence polarization; inhibition, % at 10.9 µM; Induced myeloid leukemia cell differentiation protein Mcl-1 (Homo sapiens), Q07820; AID 2057, 2009; GST-MCL1 / FITC-Bim-BH3 fluorescence polarization; 320,000 compounds, 0.68% hits;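 active = inhibition above the mean inhibition of all tested compounds plus 3 SD, set per campaign, cut at about 40% in these data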;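 note: higher means more loss of mP so more displacement of Bim peptide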
Bcl-xL primary – inhibitors of human Bcl-xL, primary screen, biochemical, fluorescence polarization, HTS. Bcl-2-like protein 1 (Homo sapiens), Q07817. GST-Bcl-xL / FITC-Bim BH3 peptide fluorescence polarization. inhibition, % at 10.9 µM. 320,000 compounds, 0.7% hits;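 active = inhibition above the mean of all tested compounds plus 3 SD, cutoff set per campaign, cut at about 30% in these data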;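 note: inhibitors lower millipolarization by displacing the labeled peptide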
Target sequence (Q07817 whole entry, looked up): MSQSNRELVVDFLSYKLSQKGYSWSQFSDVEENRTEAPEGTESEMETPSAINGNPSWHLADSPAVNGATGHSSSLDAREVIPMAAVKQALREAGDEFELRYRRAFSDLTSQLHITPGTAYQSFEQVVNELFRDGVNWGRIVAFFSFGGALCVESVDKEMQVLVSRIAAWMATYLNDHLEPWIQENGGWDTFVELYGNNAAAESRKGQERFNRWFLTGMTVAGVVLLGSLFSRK
Mcl1-Bid inh – Mcl-1/Bid binding inhibitors, primary screen, biochemical, TR-FRET, 1536-well | TR-FRET Mcl-1/Bid-Dy647 peptide binding | inhibition, % at 21.7 µM | Induced myeloid leukemia cell differentiation protein Mcl-1 (Homo sapiens), Q07820 | 220,000 compounds, 0.97% hits;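 active = compounds that cut the binding signal by more than half at the single screening dose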;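 note: His-tagged Mcl-1 with europium anti-His antibody binding Bid BH3 peptide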
Mcl-1 Bim block – inhibitors of Bim peptide binding to Mcl-1, primary screen, biochemical, bead-based flow cytometry, multiplex | Bim peptide-Mcl-1 binding | 190,000 compounds, 0.1% hits | AID 1009, 2008 | inhibition, % at 10 µM; in the data active = inhibition above about 40%
Mcl1 Noxa PPI – Mcl-1/Noxa binding inhibitors, primary screen, biochemical, TR-FRET, 1536-well | Induced myeloid leukemia cell differentiation protein Mcl-1 (Homo sapiens), Q07820 | 220,000 compounds, 1.5% hits | inhibition, % at 21.7 µM | TR-FRET Mcl-1/Noxa peptide binding, 2 h;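 active = compounds that cut the protein-peptide binding signal by more than 50% relative to plate controls in a single-dose test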;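 note: His-tagged Mcl-1 with rhodamine Noxa BH3 peptide and terbium anti-His antibody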
GLD-1 TGE inh – GLD-1/TGE RNA complex disruptors, primary screen, biochemical, fluorescence polarization; Female germline-specific tumor suppressor gld-1 (Caenorhabditis elegans), Q17339; purified GLD-1 + fluorescein TGE RNA; inhibition, % at 5.96 µM; 320,000 compounds, 0.44% hits; AID 2280, 2010;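 active = percent inhibition above a per-plate cutoff, the plate mean of test compounds plus 3 SD, cut at about 30% in these data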
Target sequence (Q17339 whole entry, looked up): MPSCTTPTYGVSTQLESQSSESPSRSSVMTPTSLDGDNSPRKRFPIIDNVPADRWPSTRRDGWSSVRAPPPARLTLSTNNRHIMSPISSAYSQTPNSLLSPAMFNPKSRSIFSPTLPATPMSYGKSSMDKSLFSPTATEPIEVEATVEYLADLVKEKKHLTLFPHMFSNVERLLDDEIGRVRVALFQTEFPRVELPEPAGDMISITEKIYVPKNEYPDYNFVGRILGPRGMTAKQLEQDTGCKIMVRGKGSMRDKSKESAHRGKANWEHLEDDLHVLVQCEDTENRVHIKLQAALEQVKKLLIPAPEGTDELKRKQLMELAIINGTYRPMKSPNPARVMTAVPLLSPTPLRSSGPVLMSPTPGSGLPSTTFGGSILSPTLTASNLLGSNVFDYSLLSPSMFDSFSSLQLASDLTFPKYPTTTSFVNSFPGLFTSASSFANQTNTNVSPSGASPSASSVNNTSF
Bcl-xL conf – Bcl-xL inhibitors blocking Bim BH3 binding, confirmation, counter-screen for MCL1 inhibitor project, biochemical, fluorescence polarization. inhibition, % at 10.9 µM. shares compounds with MCL1 BIM primary. GST-Bcl-xL / FITC-Bim BH3 peptide FP binding. 1,700 compounds, 54% hits;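 active = inhibition above a cutoff equal to the mean inhibition of all tested compounds plus 3 SD, cut at about 30% in these data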
MCL1 BIM confirm – inhibitors of MCL1 binding to BIM-BH3, confirmation, biochemical, fluorescence polarization, triplicate; AID 2168, 2009; shares compounds with MCL1 BIM primary; 1,700 compounds, 61% hits; inhibition, % at 10.9 µM; GST-MCL1 / FITC-Bim-BH3 fluorescence polarization;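 active = inhibition above the average of all tested compounds plus 3 SD, cut at about 40% in these data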
Hits are given with their value; i = inactive; nt = no result given; + = active, no number; ! = not active in a repeat.

SMILES | MCL1 BIM primary | Bcl-xL primary | Mcl1-Bid inh | Mcl-1 Bim block | Mcl1 Noxa PPI | GLD-1 TGE inh | Bcl-xL conf | MCL1 BIM confirm
COCCNC(=O)Cn1cc(/C=C2\C(=O)NC(=O)N(c3ccccc3F)C2=O)c2ccccc21 | i | i | nt | nt | nt | i | nt | nt
CC1=C[C@@H]2c3cccc4[nH]cc(c34)C[C@H]2N(C)C1 | + | 169 | nt | nt | nt | 118 | 141 | 163
O=[As](O)(O)c1ccc(N=Nc2ccc(O)cc2)cc1 | nt | nt | i | nt | i | nt | nt | nt
O=c1[nH]c(=S)n(-c2ccc(Cl)cc2)c(O)c1C=Nc1ccc(N2CCOCC2)cc1 | + | 166 | i | i | i | i | 185 | +
O=[N+]([O-])c1cc(S(=O)(=O)c2ccc(O)c([N+](=O)[O-])c2)ccc1O | 47 | i | i | i | 85 | i | i | 72
C=CCN1C(=O)NC(=O)/C(=C\c2ccc(-c3ccccc3[N+](=O)[O-])o2)C1=O | i | i | i | i | i | i | nt | nt
COC(=O)C1=C(c2cccc(Cl)c2)C[C@@H]2CC[C@H]1N2C(=O)N1CCCC1 | i | i | nt | nt | nt | i | nt | nt
CC1=NCCc2c1[nH]c1cc(O)ccc21 | + | + | nt | nt | nt | + | + | +
COP(=O)(OC)C(NC(=O)/C=C/c1ccccc1)C(Cl)(Cl)Cl (stereo unspecified) | i | i | i | i | i | i | nt | nt
CN(C)[C@@H]1C(=O)C(C(N)=O)=C(O)[C@@]2(O)C(=O)C3=C(O)c4c(O)ccc(Cl)c4[C@@](C)(O)[C@H]3C[C@@H]12 | i | i | nt | nt | nt | i | nt | nt
CC(C)c1ccc(NC(=O)CSc2nnc(OC(=O)N(C)C)n2C2CC2)cc1 | i | i | nt | nt | nt | i | nt | nt
Cc1cc(/C=C2\C(=O)NC(=O)N(Cc3ccccc3)C2=O)c(C)n1C1CC1 | 67 | i | i | i | i | i | i | i
O=c1[nH]c2ccccc2n1CCCN1CCC(n2c(=O)[nH]c3cc(Cl)ccc32)CC1 | 54 | 37 | i | i | i | i | i | i
COCCCN1CCN(c2nnc3n2-c2sc(Br)cc2C(c2ccccc2Cl)=NC3)CC1 | i | i | i | i | i | i | nt | nt
O=c1[nH]c(=O)n(-c2cccc(F)c2)c(O)c1/C=C1\C=Nc2ccccc21 | 199 | 160 | nt | nt | nt | i | 154 | 177
O=c1[nH]c(O)c(/C=C2\C=Nc3ccc(OCc4ccccc4)cc32)c(=O)[nH]1 | 188 | 167 | nt | nt | nt | 46 | 126 | 153
CCOC(=O)c1c(C)[nH]c(C(=O)C(Cc2ccccc2)N(C)C)c1C (stereo unspecified) | i | i | i | i | i | i | nt | nt
CCOC(=O)CCCCCNC(=O)c1c(O)[nH]c(=O)[nH]c1=O | i | i | nt | nt | nt | i | nt | nt
N=C1c2ccccc2CN1NC(=O)c1ccc(Br)cc1 | i | i | i | i | i | i | nt | nt
Oc1c(Cl)c(Cl)c(Cl)c(Cl)c1Cl | 53 | i | nt | nt | nt | i | i | i
COCCCNC(=O)Cn1cc(/C=C2\C(=O)NC(=O)N(c3ccccc3F)C2=O)c2ccccc21 | 100 | i | nt | nt | nt | i | 117 | 133
O=c1[nH]c(=O)n(Cc2ccc(F)cc2)c(O)c1C=Nc1ccc(Cl)cc1 | i | i | i | i | i | i | nt | nt
COc1ccc(C(=O)N2CCC3(CC2)OCCO3)cc1 | i | i | nt | nt | nt | i | nt | nt
O=C1NC(=O)N(c2ccccc2F)C(=O)/C1=C/c1ccc(Sc2nc3ccccc3[nH]2)o1 | 59 | 54 | i | i | 66 | i | 41 | 66
COc1ccc(N2C(=O)CC(N3CCC(n4c(=O)[nH]c5ccccc54)CC3)C2=O)cc1 (stereo unspecified) | i | i | i | i | i | i | nt | nt
SMILES | MCL1 BIM primary | Bcl-xL primary | Mcl1-Bid inh | Mcl-1 Bim block | Mcl1 Noxa PPI | GLD-1 TGE inh | Bcl-xL conf | MCL1 BIM confirm
O=C(c1ccc2nc(-c3ccco3)c(-c3ccco3)nc2c1)N1CCC2(CC1)OCCO2 | 69 | 52 | i | i | 78 | i | 34 | i
O=C1NC(=O)N(c2cccc(Cl)c2)C(=O)/C1=C\c1ccc(Sc2nc3ccccc3[nH]2)o1 | 181 | 91 | i | i | 52 | i | i | 41
O=C(O)c1ccc(-n2c(O)c(/C=C3\C=Nc4ccccc43)c(=O)[nH]c2=O)cc1 | i | i | nt | nt | nt | i | nt | nt
C=Cn1ccnc1P(O)(=S)c1nc(C)c(CCOC(C)=O)s1 (stereo unspecified) | i | i | i | i | i | i | nt | nt
CN1CCC2(CC1)C(C#N)=C(N)NC(S)=C2C#N | 118! | 42 | i | i | i | i | 90 | 104
Cc1ccc(/C=C2/Sc3ccc(C(=O)N4CCC5(CC4)OCCO5)cc3NC2=O)cc1 | 125 | 106 | nt | nt | nt | 75 | 108 | 131
O=C1C(Cl)=CC(=Nc2ccc(O)cc2)C=C1Cl | 44 | i | nt | nt | nt | i | 40 | 60
CC(C)[C@H]1C(=O)N2CCC[C@H]2[C@]2(O)O[C@](NC(=O)[C@@H]3C=C4c5cccc6[nH]cc(c56)C[C@H]4N(C)C3)(C(C)C)C(=O)N12 | + | 153 | i | i | i | 129 | 106 | 128
CN(C)[C@@H]1C(=O)C(C(N)=O)=C(O)[C@@]2(O)C(=O)C3=C(O)c4c(O)cccc4[C@@](C)(O)C3C[C@@H]12 (stereo partly specified) | 51 | i | nt | nt | nt | i | i | i
CCCCn1c(C)c(C(=O)O)c2cc(OC)c3ccccc3c21 | i | i | nt | nt | nt | i | nt | nt
Nc1cccc(N=Cc2c(O)n(Cc3ccc(F)cc3)c(=O)[nH]c2=O)c1 | 84 | 66 | i | i | i | i | i | i
O=C(Cc1ccc([N+](=O)[O-])cc1)N1CCN(Cc2ccc3c(c2)OCO3)CC1 | i | i | i | nt | i | i | nt | nt
O=C1NC(=O)N(Cc2ccco2)C(=O)/C1=C/c1ccc(-c2cccc([N+](=O)[O-])c2)o1 | 43 | i | i | i | 93 | i | i | 62
Nc1c2c(nc3ccccc13)CCN(Cc1ccccc1)C2 | + | 167 | nt | nt | nt | 97 | 72 | 101
NC(Cc1cc(O)c(O)cc1O)C(=O)O (stereo unspecified) | 95 | 67 | nt | nt | nt | i | 55 | 96
CCn1c(O)c(C=NCCN2CCOCC2)c(=O)[nH]c1=S | i | i | i | nt | i | i | nt | nt

Source: PubChem BioAssay (several laboratories)
